Data taken from PubChem BioAssay.
Calls of active or inactive are those of the source. Unless noted, the rule behind the calls is not given here.

What was measured:
[1] = compounds binding Alexa647 anti-His antibody – biochemical, small-molecule microarray, 635 nm fluorescence, artefact control for SMM control protein annotation, primary screen (AID 1128); conditions: higher = more signal;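 note: score merges feature fluorescence with signal-to-noise for each printed compound spot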
[2] = tested on: Human papillomavirus type 1a E7 protein (residues 1-88); assay: HPV1a E7 small-molecule binders, primary screen, biochemical, small-molecule microarray, residues 1-88, 635 nm (AID 1129); conditions: small-molecule microarray binding, fluorescence 635 nm; higher = more signal
[3] = target: Focal adhesion kinase 1 (Homo sapiens) (UniProt Q05397); assay: PTK2 protein binding on printed compound slides – biochemical, small-molecule microarray, 635/667 nm fluorescence, BSA, DTT, primary screen (AID 1130); conditions: 635 nm fluorescence, higher = more signal;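 note: composite of spot emission at 667 nm and signal to noise over triplicate slides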
[4] = tested on: Fibrinogen (Alexa647-labelled); assay: Alexa647-fibrinogen binding to printed small molecules – biochemical, small-molecule microarray, 635/667 nm fluorescence, artefact control for SMM control-protein annotation, profiling panel (AID 1131); conditions: fibrinogen-A647 binding fluorescence, higher = more signal;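 note: z-score merges 667 nm fluorescence with per-spot signal-to-noise over triplicate slides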
[5] = target: Follistatin (Homo sapiens) (UniProt P19883); assay: FST protein binding to printed compounds – biochemical, small-molecule microarray, 635/667 nm fluorescence, primary screen (AID 1132); conditions: 635 nm fluorescence, higher = more signal
[6] = target: Fibroblast growth factor 2 (Homo sapiens) (UniProt P09038); assay: basic fibroblast growth factor binding to printed compounds – biochemical, small-molecule microarray, 635/667 nm fluorescence, primary screen (AID 1133); conditions: FGF2, fluorescence 635/667, higher = more signal
[7] = JC-1 mitochondrial potential readout, lung cancer cells – cell-based, A549, JC-1 fluorescence, basal, 24 h, 100 nL, profiling panel (AID 1138); conditions: higher = more signal;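 note: A549 lung adenocarcinoma cells under basal conditions with no added stimulus; test concentration not given here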
[8] = tested on: Lefty1; assay: Lefty1 protein binding to printed compounds – biochemical, small-molecule microarray, 635/667 nm fluorescence, primary screen (AID 1139); conditions: fluorescence 635/667, higher = more signal
[9] = tested on: wheat germ agglutinin (Triticum aestivum), Alexa647-labelled; assay: Alexa647-WGA lectin binding to printed small molecules – biochemical, small-molecule microarray, 635/667 nm fluorescence, artefact control for SMM control-protein annotation, profiling panel (AID 1140); conditions: WGA-A647 binding, 635 nm fluorescence, higher = more signal;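 note: score merges 667 nm feature emission with signal to noise over triplicate slides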
[10] = target: Luciferin 4-monooxygenase (Photinus pyralis) (UniProt P08659); assay: inhibition of purified Photinus pyralis luciferase – biochemical, luminescence, purified enzyme, 2006 set, primary screen (AID 1141); conditions: purified firefly luciferase, SteadyGlo luminescence, 30 min; higher = more signal, called active from +8 up or from −8 down;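 note: cell-free assay with purified firefly luciferase at 100 ng per well in PBS; test concentration not given here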
[11] = tested on: Wnt5a (protein binding on small-molecule microarray); assay: small molecules binding Wnt5a protein – biophysical, small-molecule microarray, 635/667 nm fluorescence, primary screen (AID 1142); conditions: 635 nm fluorescence, higher = more signal;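 note: fluorescence read at 667 nm with signal to noise per printed feature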
[12] = ATP-based viability of Huh7 replicon cells – cell-based, CellTiter-Glo luminescence, basal, 48 h, cytotoxicity control for HCV replication inhibitor project, primary screen (AID 1143); conditions: higher = more signal, called active from +8 up or from −8 down;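 note: Huh7 hepatoma cells carrying a hepatitis C replication reporter with no stimulus; test concentration not given here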
[13] = Pseudomonas biofilm growth suppression – PAO1 strain, BacTiter-Glo luminescence, LB-PBS, primary screen (AID 1144); conditions: P. aeruginosa PAO1 biofilm, 12 h, higher = more signal
[14] = basal CRE-LacZ reporter activity in PC12 – cell-based, unstimulated, primary screen (AID 1145); conditions: no forskolin, luminescence, 4.5 h, higher = more signal, called active from +8 up or from −8 down
[15] = forskolin-driven CRE-LacZ activity in PC12 – cell-based, CRE-LacZ reporter, forskolin-stimulated, primary screen (AID 1146); conditions: luminescence, 4.5 h, higher = more signal, called active from +8 up or from −8 down;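 note: PC12 cells with 6xCRE LacZ reporter stimulated by forskolin 10 µM; beta-galactosidase reporter signal reflecting CREB driven transcription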
[16] = target: Streptavidin (Streptomyces avidinii) (UniProt P22629); assay: compounds binding control protein streptavidin – biophysical, small-molecule microarray, 635/667 nm fluorescence, artefact control for SMM compound annotation, primary screen (AID 1147); conditions: higher = more signal;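 note: signal reflects streptavidin binding to arrayed compounds as a control protein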
[17] = probe aInhba binding on compound microarray – biochemical, small-molecule microarray, 635/667 nm fluorescence, primary screen (AID 1148); conditions: higher = more signal;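 note: score merges 667nm spot fluorescence with signal-to-noise for antibody binding to printed compounds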
[18] = target: Torsin-1A (Homo sapiens) (UniProt O14656); assay: TOR1A wild-type binding on microarray – cell lysate, small-molecule microarray, lysate, 635/667 nm, primary screen (AID 1149); conditions: COS7 hTOR1A-WT lysate, 635 nm fluorescence, higher = more signal
[19] = target: Torsin-1A (Homo sapiens) (UniProt O14656); assay: torsin A mutant lysate binding on microarrays – cell lysate, small-molecule microarray, COS7 lysate, 635/667 nm fluorescence, primary screen (AID 1150); conditions: COS7 hTOR1A mutant lysate, 635 nm fluorescence, higher = more signal;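 note: score pools 667 nm emission and signal to noise measuring lysate protein binding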
[20] = tested on: Sonic hedgehog protein (Shh); assay: Sonic hedgehog microarray binding compounds – biochemical, small-molecule microarray, 635/667 nm fluorescence, primary screen (AID 1151); conditions: 635 nm fluorescence, higher = more signal;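 note: Shh protein binding to compounds spotted on small-molecule microarray slides; score combines spot fluorescence intensity with signal-to-noise across triplicate slides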

Chain of Streptavidin (Streptomyces avidinii) (P22629 whole entry, looked up): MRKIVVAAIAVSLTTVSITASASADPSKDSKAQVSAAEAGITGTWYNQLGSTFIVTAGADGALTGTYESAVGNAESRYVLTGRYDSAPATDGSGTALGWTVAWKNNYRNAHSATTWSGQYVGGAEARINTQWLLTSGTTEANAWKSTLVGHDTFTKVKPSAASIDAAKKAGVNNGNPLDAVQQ
Chain of Torsin-1A (Homo sapiens) (O14656 whole entry, looked up): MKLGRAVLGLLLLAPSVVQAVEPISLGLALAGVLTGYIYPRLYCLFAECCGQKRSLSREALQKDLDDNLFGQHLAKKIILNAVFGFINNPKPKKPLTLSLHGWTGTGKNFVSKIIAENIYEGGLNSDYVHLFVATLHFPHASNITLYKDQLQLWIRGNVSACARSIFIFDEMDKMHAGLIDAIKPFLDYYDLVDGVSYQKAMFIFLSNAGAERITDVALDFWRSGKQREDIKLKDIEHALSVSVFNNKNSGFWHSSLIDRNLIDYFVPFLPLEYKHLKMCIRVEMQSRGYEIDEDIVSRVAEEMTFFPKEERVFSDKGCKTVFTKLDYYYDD
Chain of Luciferin 4-monooxygenase (Photinus pyralis) (P08659 whole entry, looked up): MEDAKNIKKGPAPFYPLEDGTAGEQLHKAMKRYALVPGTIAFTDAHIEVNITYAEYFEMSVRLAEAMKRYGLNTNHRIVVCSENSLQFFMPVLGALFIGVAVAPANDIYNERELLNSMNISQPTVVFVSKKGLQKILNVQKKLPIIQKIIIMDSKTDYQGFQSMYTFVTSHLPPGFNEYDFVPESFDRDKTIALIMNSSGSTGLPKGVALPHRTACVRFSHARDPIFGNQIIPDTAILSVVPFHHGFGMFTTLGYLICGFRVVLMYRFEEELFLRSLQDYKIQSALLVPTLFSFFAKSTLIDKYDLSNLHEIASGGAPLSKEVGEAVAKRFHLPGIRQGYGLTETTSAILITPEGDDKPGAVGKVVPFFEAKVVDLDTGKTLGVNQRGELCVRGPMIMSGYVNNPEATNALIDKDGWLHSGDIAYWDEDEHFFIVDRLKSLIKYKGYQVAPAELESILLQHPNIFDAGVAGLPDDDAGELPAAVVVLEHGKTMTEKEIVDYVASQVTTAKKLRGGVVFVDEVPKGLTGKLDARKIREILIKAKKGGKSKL
Chain of Fibroblast growth factor 2 (Homo sapiens) (P09038 whole entry, looked up): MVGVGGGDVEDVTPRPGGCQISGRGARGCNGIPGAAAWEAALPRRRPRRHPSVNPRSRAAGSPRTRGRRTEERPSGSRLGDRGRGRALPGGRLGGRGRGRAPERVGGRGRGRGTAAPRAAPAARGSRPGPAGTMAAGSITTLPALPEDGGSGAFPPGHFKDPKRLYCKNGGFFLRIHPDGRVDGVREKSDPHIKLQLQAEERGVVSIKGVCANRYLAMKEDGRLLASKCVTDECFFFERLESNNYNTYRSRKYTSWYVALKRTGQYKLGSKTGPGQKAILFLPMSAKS
Chain of Follistatin (Homo sapiens) (P19883 whole entry, looked up): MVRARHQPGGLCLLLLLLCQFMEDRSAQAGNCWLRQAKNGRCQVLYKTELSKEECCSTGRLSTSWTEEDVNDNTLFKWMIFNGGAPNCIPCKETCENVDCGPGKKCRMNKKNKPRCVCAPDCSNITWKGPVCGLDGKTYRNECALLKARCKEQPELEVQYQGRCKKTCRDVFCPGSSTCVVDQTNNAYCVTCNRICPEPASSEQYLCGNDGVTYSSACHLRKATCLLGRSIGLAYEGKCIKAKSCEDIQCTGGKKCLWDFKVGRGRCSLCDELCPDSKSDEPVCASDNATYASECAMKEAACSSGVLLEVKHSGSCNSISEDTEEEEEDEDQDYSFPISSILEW
Chain of Focal adhesion kinase 1 (Homo sapiens) (Q05397 whole entry, looked up): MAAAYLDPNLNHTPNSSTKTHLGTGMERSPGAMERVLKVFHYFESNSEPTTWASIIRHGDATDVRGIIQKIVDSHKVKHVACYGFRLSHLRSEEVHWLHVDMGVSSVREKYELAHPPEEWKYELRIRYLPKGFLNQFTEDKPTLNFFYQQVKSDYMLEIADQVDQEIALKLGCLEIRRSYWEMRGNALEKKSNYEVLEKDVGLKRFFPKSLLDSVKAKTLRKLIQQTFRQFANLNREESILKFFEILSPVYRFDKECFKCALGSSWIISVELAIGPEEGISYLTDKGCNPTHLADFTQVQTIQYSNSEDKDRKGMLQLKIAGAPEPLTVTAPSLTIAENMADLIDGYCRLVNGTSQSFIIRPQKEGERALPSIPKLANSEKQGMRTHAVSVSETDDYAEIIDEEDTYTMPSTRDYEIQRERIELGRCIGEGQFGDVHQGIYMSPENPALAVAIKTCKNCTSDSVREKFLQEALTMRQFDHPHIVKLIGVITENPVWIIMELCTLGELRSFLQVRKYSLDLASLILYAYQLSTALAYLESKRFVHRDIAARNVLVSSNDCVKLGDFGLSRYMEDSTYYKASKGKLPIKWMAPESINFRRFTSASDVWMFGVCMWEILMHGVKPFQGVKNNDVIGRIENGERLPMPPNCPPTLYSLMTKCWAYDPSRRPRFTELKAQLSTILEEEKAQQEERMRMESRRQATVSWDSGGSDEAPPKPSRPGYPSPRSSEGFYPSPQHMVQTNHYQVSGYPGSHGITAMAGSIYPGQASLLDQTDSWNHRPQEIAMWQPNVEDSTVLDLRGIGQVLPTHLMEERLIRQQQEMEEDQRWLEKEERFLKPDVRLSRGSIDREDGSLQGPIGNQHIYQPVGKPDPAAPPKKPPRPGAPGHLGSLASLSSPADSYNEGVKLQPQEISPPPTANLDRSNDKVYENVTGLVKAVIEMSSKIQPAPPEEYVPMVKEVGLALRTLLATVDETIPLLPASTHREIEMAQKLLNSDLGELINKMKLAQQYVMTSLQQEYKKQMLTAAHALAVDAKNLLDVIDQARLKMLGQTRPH

| SMILES | composite z-score [1] | composite z-score [2] | composite z-score [3] | composite z-score [4] | composite z-score [5] | composite z-score [6] | z-score [7] | composite z-score [8] | composite z-score [9] | z-score [10] | composite z-score [11] | z-score [12] | z-score [13] | z-score [14] | z-score [15] | composite z-score [16] | composite z-score [17] | composite z-score [18] | composite z-score [19] | composite z-score [20] |
| --- | --- | --- | --- | --- | --- | --- | --- | --- | --- | --- | --- | --- | --- | --- | --- | --- | --- | --- | --- | --- |
| [N-]=[N+]=Nc1ccccc1[C@H]1OC(c2ccc(OCCCO)cc2)=N[C@@]1(CCS(=O)(=O)c1ccccc1)C(=O)N1CCOCC1 | 2.83 | 1.26 | 1.32 | 1 | 1.3 | 1.73 | -0.218 | 0.225 | 1.47 | -15 (active) | 1.48 | -2.5 (inactive) | 0.385 (inactive) | 0.937 (inactive) | 0.28 (inactive) | 0.877 | 0.496 | 0.35 | 0.923 | 0.836 |
| CN(C)CCCCCCNC(=O)[C@@H]1C[C@@H]2C(=O)NCC(=O)N2[C@@H]1c1cccc(OCCO)c1 | 2.96 | 1.28 | 0.446 | 0.232 | 1.34 | 0.826 | 0.295 | 1.36 | -0.0165 | -0.791 (inactive) | 1.21 | 0.105 (inactive) | -0.418 (inactive) | -0.549 (inactive) | -0.832 (inactive) | 0.312 | 0.105 | 1.14 | 2.07 | 1.64 |
| COc1ccc([Si](C)(C)[C@H]2[C@H](CC(=O)N3CCC[C@H]3CO)O[C@@]3(C(=O)N(Cc4cccc(N5CCC5=O)c4)c4ccccc43)[C@@H]2C)cc1 | 0.744 | 1.24 | 0.474 | 0.734 | 1.36 | 1.55 | 1.4 | 1.38 | 0.532 | -0.493 (inactive) | 0.749 | -3.02 (inactive) | 0.596 (inactive) | 1.66 (inactive) | -1.2 (inactive) | 0.0783 | -0.0132 | 0.633 | 0.594 | 1.49 |
| COc1cc(NN2C(C(O)c3ccccc3)C=CC3C(=O)N(c4ccccc4)C(=O)C32)cc(OC)c1OC (stereo not given) | 1.67 | 1.28 | 0.707 | 0.967 | 0.952 | 0.444 | 1.42 | 0.879 | 1.39 | -2.13 (inactive) | 0.421 | -3.47 (inactive) | -0.525 (inactive) | 0.433 (inactive) | -0.557 (inactive) | 0.148 | 0.0829 | 0.179 | 0.989 | 0.89 |
| CN(C)CCCC[C@@H]1NC(=O)[C@@H]2C[C@H](C(=O)NCCCCCN)[C@H](c3ccc(O)cc3)N2C1=O | 0.637 | 0.732 | 0.91 | 0.502 | -0.126 | -0.585 | 0.393 | -0.318 | 1.09 | -0.806 (inactive) | -0.286 | 0.202 (inactive) | -0.504 (inactive) | 0.549 (inactive) | 0.304 (inactive) | 1.26 | -0.0639 | 0.424 | 0.901 | -0.631 |
